# According to the supplement of paper PMC3334620:
# Whole data set: some 33,000 sequences, median “E-score (-0.5 to 0.5)” near -0.054, cut for the highest 2% near 0.39. The entries come from a sample that favours the highest values as a whole.
# Molecular target: Ylr278c (UniProt Q05854)
# Assay: PBM E-score (8-mer binding enrichment) (E-score (-0.5 to 0.5)); higher = stronger / more preferred TF binding
# Conditions: protein concentration: 200 nM; construct: GST-DNA-binding domain
# How it was run: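 Masliner-normalised scans of fluorescent anti-GST signal were the basis for scoring. That signal came from GST-tagged yeast transcription factors applied at about 100-200 nM to double-stranded universal all-10-mer Agilent arrays on fresh or once-stripped slides. Each ungapped eight-base word, pooled with its reverse complement, received an E-score from the Universal PBM Analysis Suite.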
# UniProt Q05854, sequence (Q05854 whole entry): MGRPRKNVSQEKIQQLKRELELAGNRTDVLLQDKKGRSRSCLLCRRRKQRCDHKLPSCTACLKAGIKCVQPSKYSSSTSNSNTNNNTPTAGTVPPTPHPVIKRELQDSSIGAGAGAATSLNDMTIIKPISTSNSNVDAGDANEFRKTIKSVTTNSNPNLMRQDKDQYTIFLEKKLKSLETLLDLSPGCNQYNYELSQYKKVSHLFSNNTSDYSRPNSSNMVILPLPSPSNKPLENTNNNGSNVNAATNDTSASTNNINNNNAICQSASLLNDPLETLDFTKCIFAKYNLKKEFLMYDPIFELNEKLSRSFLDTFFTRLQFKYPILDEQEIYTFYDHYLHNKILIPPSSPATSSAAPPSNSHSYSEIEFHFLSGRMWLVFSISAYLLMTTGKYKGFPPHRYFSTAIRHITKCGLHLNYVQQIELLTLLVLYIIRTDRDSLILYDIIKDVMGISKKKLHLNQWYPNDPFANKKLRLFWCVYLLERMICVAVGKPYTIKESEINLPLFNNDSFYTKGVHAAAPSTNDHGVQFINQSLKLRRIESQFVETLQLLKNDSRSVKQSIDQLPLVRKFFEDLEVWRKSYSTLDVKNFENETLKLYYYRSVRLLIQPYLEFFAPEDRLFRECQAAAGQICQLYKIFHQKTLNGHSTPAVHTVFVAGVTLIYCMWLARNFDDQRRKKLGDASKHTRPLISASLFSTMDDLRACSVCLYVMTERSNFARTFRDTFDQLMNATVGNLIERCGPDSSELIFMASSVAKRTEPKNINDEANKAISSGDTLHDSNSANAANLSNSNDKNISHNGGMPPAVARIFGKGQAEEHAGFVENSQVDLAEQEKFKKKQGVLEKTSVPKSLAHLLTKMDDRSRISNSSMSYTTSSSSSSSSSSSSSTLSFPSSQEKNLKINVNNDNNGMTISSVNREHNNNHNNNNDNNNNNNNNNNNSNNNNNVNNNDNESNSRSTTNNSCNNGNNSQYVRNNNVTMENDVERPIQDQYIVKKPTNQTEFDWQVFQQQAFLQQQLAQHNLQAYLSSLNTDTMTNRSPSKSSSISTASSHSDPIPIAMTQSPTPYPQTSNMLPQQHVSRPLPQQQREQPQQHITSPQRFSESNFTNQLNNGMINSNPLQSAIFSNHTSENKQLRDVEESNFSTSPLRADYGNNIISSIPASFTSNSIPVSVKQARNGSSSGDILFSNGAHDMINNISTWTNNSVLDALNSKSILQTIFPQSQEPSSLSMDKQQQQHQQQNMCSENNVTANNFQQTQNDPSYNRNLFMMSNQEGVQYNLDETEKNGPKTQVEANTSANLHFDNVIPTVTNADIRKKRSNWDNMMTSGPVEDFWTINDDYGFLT
row,Sequence,PBM E-score
1,TCCGGGAA,0.419
2,GTTCCGGA,0.45
3,AATCCCCC,0.0792
4,AGTTCATA,-0.0477
5,AACTGACC,0.152
6,CGGCCGAG,0.279
7,ACACTGCC,0.154
8,GGTTGATA,-0.0138
9,CCCACCGC,0.225
10,CCGGATAG,0.347
11,CGGGCTGC,0.118
12,ATCCGGAG,0.486
13,CAAACTCC,0.434
14,GATCCGGA,0.439
15,CCCTCCCA,0.0446
16,GATCGGAC,0.434
17,AGCCCGGC,0.332
18,CTCTGATC,-0.271
19,TACCCGGA,0.395
20,ACGACGGA,0.301
21,ATTTCCGG,0.475
22,CTGAATTC,-0.0397
23,CGAGCTTC,0.028
24,GTCCCCGA,0.217
25,AACTCCGC,0.49

row,Sequence,PBM E-score
1,GATCGGGA,0.227
2,ATTCGCTA,-0.0743
3,CTACGGCC,0.123
4,CCCGAAGA,0.156
5,GTCCGGAA,0.44
6,AACGGAGC,0.309
7,ATCAAGGG,-0.1
8,CGCCGTAA,0.28
9,ACGGAAAC,0.278
10,CTCAGTCA,-0.282
11,ACCGGCGA,0.379
12,GTGCAACA,-0.184
13,CGGAAATA,0.451
14,CCGCGCGC,0.28
15,CTGAGTCC,0.00022
16,ACCGGCCA,0.169
17,TGCCGGAA,0.435
18,ATCAGAGC,-0.0306
19,AGGACCGC,0.227
20,AAGCTCCC,-0.139
21,GCCAACGA,-0.181
22,CGACCACG,0.0345
23,CGTCGGAG,0.441
24,GCTATAGA,-0.234
25,CCCTCCAG,-0.0892

row,Sequence,PBM E-score
1,ATTATAGC,-0.086
2,AATTCCGT,0.441
3,AAGCCTCC,0.0849
4,CCGATTTA,0.396
5,CGGGATTA,0.406
6,ACCGGATG,0.279
7,GACTCCGC,0.426
8,AGTTCCGG,0.433
9,GCGATGCC,0.0401
10,TCCACGGA,0.406
11,ATTTTCCA,0.0304
12,AAGACGCA,-0.074
13,ACTTCACT,-0.0406
14,CGCGACAA,0.106
15,AACCACTG,-0.136
16,ACCCGGAT,0.238
17,CATTGGCA,-0.208
18,AGCTCCTA,-0.0358
19,ATGGTGTG,-0.23
20,GGGGGCCA,-0.0264
21,AGCGGAGA,0.394
22,GGGCCGTA,0.0879
23,ATCGGAGA,0.455
24,GCAGTTCC,0.169
25,GCGCAGTA,0.0804

row,Sequence,PBM E-score
1,AGTAGATG,-0.0703
2,ATCCATTC,-0.0913
3,AACGCGGC,0.183
4,TCCGCTAA,0.267
5,CCTCCAAC,-0.212
6,CTATCGGA,0.444
7,GATTCCGC,0.355
8,AAATTCAA,0.0115
9,GAGCGCCC,0.00794
10,CCGCGCGA,0.216
11,ACAGGAGT,-0.0336
12,ACCGGGGG,0.293
13,ACAACTCC,0.295
14,ATGCGGAG,0.385
15,GTGTCCGA,0.374
16,ATTGGACG,-0.00534
17,ATTAACCG,0.322
18,ACTTCAGA,-0.0177
19,GCCTCCGC,0.361
20,CGGAGAGC,0.389
21,ATACTGCC,0.013
22,ACCCTTCG,0.0769
23,CTCGGAAC,0.381
24,ATAGTGTA,-0.188
25,AACTCGGA,0.392

row,Sequence,PBM E-score
1,ATGCACCG,0.178
2,AACCCCCG,0.26
3,AAATCCGG,0.474
4,ATCCGGAA,0.432
5,CGCCTCGC,0.0203
6,CGGCCGGA,0.424
7,ATCGGTCC,0.325
8,GCATCGGC,0.308
9,ATCCATCA,-0.135
10,ACCGGCGC,0.351
11,TAATGGGA,-0.256
12,TATATGCA,-0.245
13,GGTCCGAA,0.439
14,GGATCTGA,0.00665
15,ACAGGCCG,0.156
16,AGACTAAT,-0.0793
17,CATCCCCC,-0.0212
18,CGACTGCC,0.0706
19,ATTGACCA,-0.196
20,AATTCCAT,0.0569
21,CAGGACCG,0.0623
22,CGTTCCGA,0.288
23,ACCCGGTC,0.202
24,TACTTTAA,-0.122
25,CAGTCCGA,0.402

row,Sequence,PBM E-score
1,GTTCTAGA,0.0109
2,CACGGAGA,0.429
3,CTGAAAAG,-0.131
4,TGGGCCCA,0.026
5,CACGCCGA,0.211
6,CCCGGATC,0.403
7,GCGACGGA,0.313
8,ACTGTCAG,-0.147
9,CCTCCAGC,-0.37
10,TATTCCAA,-0.177
11,CATCTCCC,0.216
12,CAGAATGG,-0.0518
13,GGGAATAA,0.261
14,TCCTTGAA,-0.227
15,CAGTGATC,-0.0716
16,CGGCCGCA,0.249
17,ACTCTGTA,-0.175
18,CGACTGTA,-0.139
19,TAACCGTA,-0.0936
20,GAATCGGC,0.33
21,AGGCACTG,-0.178
22,CATTGAGA,-0.119
23,CACGGAAC,0.276
24,CATCGGGG,0.314
25,AGTCCGTG,0.343

row,Sequence,PBM E-score
1,GCGCCGAA,0.302
2,CATCAGTA,-0.233
3,ACGGACAC,0.194
4,AGGTCCGA,0.404
5,ACACTCCG,0.398
6,AAATTCCC,0.254
7,AACTCCGG,0.497
8,AACTTATA,0.0873
9,AAATCGGG,0.276
10,CCGGGGTA,0.408
11,GAGGGGTA,-2e-05
12,ACACGGAA,0.288
13,AACCCTAA,-0.0663
14,AATGAACG,-0.131
15,TACAGTGA,-0.253
16,CCGGAGCG,0.458
17,TAGCTAGA,-0.285
18,AATCCGCC,0.319
19,ATCACGGA,0.365
20,CACCGGAC,0.439
21,ACTACTAG,-0.0129
22,AACTCCAT,0.214
23,ACTTCAAC,-0.0372
24,AGGCCTAC,-0.167
25,ACACCGAC,0.26

row,Sequence,PBM E-score
1,AACCCGGC,0.313
2,TCAATTCA,-0.0799
3,CATCGCAA,-0.28
4,CAGGCTAA,-0.247
5,CTCTCCGC,0.325
6,CAACTCGG,0.139
7,AGAAGTCA,-0.0826
8,AAGGAGTC,-0.127
9,GCAACAGA,0.0725
10,CGCTCCCA,0.0833
11,GCGGGACC,0.216
12,ATCCGGCC,0.399
13,ATCTCGGG,0.278
14,AAAAGCCG,0.388
15,ATGCTACG,-0.0841
16,CAGGATTC,-0.11
17,AAATCCGA,0.449
18,ATAGACCG,0.0141
19,TCTCGGCA,0.266
20,GCCTCATA,-0.00634
21,CTCCGGGA,0.468
22,CCGCCGTC,0.218
23,GTGGAATA,0.0653
24,CGGAGACG,0.415
25,CACCTAAG,-0.134

row,Sequence,PBM E-score
1,ATGCCGCC,0.325
2,AGGCCGGG,0.258
3,CGAGGTCC,0.333
4,ATAAGTAA,0.0323
5,CAGTGCGG,0.257
6,GACCGGTA,0.0914
7,GATCGGAA,0.408
8,GCTGAACA,-0.153
9,CTCCGCCC,0.457
10,CCTGACTA,-0.0923
11,ACTAGCAA,-0.104
12,AAGTTCCT,-0.0671
13,ACGCAGGA,-0.166
14,GACTTGAC,-0.059
15,CGCCGAGA,0.304
16,GAGCACGC,-0.106
17,ATCGGAAG,0.332
18,CCGGAAAG,0.319
19,CGCCGGAA,0.432
